Percent Effect data for 50 molecules are collected here from ChEMBL document CHEMBL3988442, “University of Dundee, Small-Polar-MMV Screening Library” (2021).

In assay [1] the target is T1, Aspartate--tRNA(Asp/Asn) ligase (Mycobacterium tuberculosis (strain ATCC 25618 / H37Rv)) (UniProt P9WFW3). Further: in the data most compounds retested in dose-response had high values.
T1 sequence (whole entry): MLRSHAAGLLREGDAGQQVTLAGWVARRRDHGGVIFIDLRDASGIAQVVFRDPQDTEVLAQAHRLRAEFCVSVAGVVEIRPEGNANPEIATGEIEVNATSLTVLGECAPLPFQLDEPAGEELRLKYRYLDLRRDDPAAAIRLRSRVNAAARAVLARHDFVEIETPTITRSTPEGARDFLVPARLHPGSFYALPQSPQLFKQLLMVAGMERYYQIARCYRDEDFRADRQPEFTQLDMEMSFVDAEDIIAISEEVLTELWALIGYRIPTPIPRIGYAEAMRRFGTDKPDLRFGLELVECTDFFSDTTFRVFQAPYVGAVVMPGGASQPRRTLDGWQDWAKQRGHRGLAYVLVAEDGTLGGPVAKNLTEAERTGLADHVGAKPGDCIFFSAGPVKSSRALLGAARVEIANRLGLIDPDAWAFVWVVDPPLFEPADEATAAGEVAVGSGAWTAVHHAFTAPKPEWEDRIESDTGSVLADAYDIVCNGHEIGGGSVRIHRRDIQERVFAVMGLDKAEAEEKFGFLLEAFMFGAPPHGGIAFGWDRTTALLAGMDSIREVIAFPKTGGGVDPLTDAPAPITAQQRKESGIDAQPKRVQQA
In words: Assay for Asp RNA synthetase-1 from Mycobacterium tuberculosis. The format is functional. More on the design: scale not given: direction of the effect not stated beside the values. As to conditions: 30 µM.

Assay [2] addresses Shiga toxin 2 (Escherichia coli O157:H7) (UniProt P09385+P09386). Kind of assay: E. coli 0.157:H7 Shiga Toxin SOP - stx2 screening assay. Format: functional. More on the design: scale not given: direction of the effect not stated beside the values. As to conditions: 30 µM.

In the case of `Cc1cc(C[C@@H]2COC[C@H]2NCc2ccc(Br)s2)on1`, the Percent Effect was -1.77% in assay [1] and 4.69% in assay [2].
In the same order, the values of `Cc1nc(CN(C)C2CCN(CC3CCCCC3)C2)no1` (stereo not given) are -2.62% and -9.5%.
As to `CC(=O)NC(C)CC(=O)NCc1cccnc1Oc1ccccc1C` (stereo not given), the Percent Effect in assay [1] is -4.43%; in assay [2] it was 2.41%.
For `COc1cc(N2C[C@@H]3COC[C@]3(COc3ccc(C#N)cn3)C2)ncn1` the same measures were -1.45% and 11.9%.
As to `CC(C)NC(=O)N1CCC2(COCc3cnc(-c4cccnc4)nc32)C1` (stereo not given), the figures for the Percent Effect in assay [1] and in assay [2] were -2.8% and 2.56%, respectively.
Turning to `CC1CCCN(Cc2coc(-c3cccc(F)c3)n2)C1` (stereo not given), the Percent Effect was -10.1% in assay [1] and 7.24% in assay [2].
`CC(C)n1cnc2c1C(C(=O)NCCC#N)N(Cc1ccccc1)CC2` (stereo not given): the Percent Effect in assay [1] was -1.11%; in assay [2], -31.8%.
In the case of `CNc1cc(N2CCCC2CNCc2c[nH]nc2C(C)(C)C)ncn1` (stereo not given), the values for the Percent Effect in assay [1] and in assay [2] were 1.25% and -11.5%, respectively.
For `CCc1ncc2c(n1)CN(CC(=O)Nc1ccc(Cl)cn1)CC2` the same measures were 0.367% and -9.49%.
For `CC(C)c1nc2n(n1)CC(NCc1nnnn1C1CC1)CC2` (stereo not given), the Percent Effect worked out at 1.55% in assay [1] and 8.39% in assay [2].
For `CC(C)CC(=O)N1C[C@@H]2CCN(c3ncccn3)C[C@@H]2C1`, the Percent Effect was 4.21% in assay [1] and -21.6% in assay [2].
For the molecule `Cc1nnc(N2C[C@H](C(=O)NCC3CC3)[C@@H]3CCO[C@@H]3C2)s1`, the Percent Effect is -0.219% in assay [1] and -6.05% in assay [2].
In the case of `CCc1noc(C(C)N2CCN(Cc3ncc(C(C)(C)C)o3)CC2)n1` (stereo not given), the Percent Effect in assay [1] was -1.28%; in assay [2], 23.4%.
For `O=C1CCC2(CCCN(CCc3ccccc3)C2)N1Cc1cccnc1` (stereo not given), the Percent Effect in assay [1] was 4.25%; in assay [2] it was -5.68%.
On to `CCc1nnc(CNCC2CCN(CC(O)c3ccccc3)CC2)o1` (stereo not given), for which the Percent Effect in assay [1] is -2.95%; in assay [2], -40.8%.
On to `Cc1ncsc1-c1nnc(C2CCN(Cc3ccc(F)cc3)CC2)o1`, for which the Percent Effect in assay [1] was 4.24%; in assay [2], -43.6%.
With `COc1ccc(OC)c(-c2nc(CN(C)Cc3nncn3C)c(C)o2)c1`, the Percent Effect was 5.61% in assay [1] and -20.1% in assay [2].
In the same order, the values of `Cc1n[nH]c(C2CN(C(=O)c3cc(C4CC4)[nH]n3)CCO2)n1` (stereo not given) are 1.87% and 23.4%.
Consider `Cc1ccc(CNC(c2ccccc2)c2nccn2C)cc1C` (stereo not given), for which the Percent Effect in assay [1] turned out to be 1.11%; in assay [2], 14.8%.
In the same order, the values of `Cc1nn(C)c(C)c1C1CCCN1C(=O)CCCn1cccn1` (stereo not given) are -2.95% and 10.6%.
Turning to `Cc1cc(C(=O)N2C[C@@H]3COC[C@]3(COCc3cccnc3)C2)no1`, the Percent Effect in assay [1] was 0.918%; in assay [2], -6.54%.
In the same order, the values of `COc1ccc(CCN2CCCC(Cn3nc(C)nc3C)C2)cc1` (stereo not given) are -3.48% and -52.1%.
In the same order, the values of `Cn1nc(CNC(=O)C2COc3ccccc3O2)cc1C1CC1` (stereo not given) are 6.34% and 17%.
`Cc1noc(CCCC(=O)NC(C)c2cccnc2)n1` (stereo not given): the Percent Effect was -0.922% in assay [1] and 31.2% in assay [2].
For the molecule `CCN1CCN(c2nc(C(C)C)nc3c(C)nn(CC)c23)CC1`, the Percent Effect is -2.11% in assay [1] and -52.4% in assay [2].
Consider `NC(=O)C1(CCCc2cccnc2)CCCN(c2ncccn2)C1` (stereo not given), for which the Percent Effect in assay [1] was -0.456%; in assay [2] it was -4.97%.
As to `CCCc1nc(C)c(C(=O)NCCN2CCN(CC)CC2)s1`, the Percent Effect in assay [1] is -0.278%; in assay [2], -15.4%.
For `CC(O)CN1CCN(C(=O)c2ccc(N(C)C)nc2)CC1` (stereo not given) the same measures were 1.24% and -70%.
For `Cc1nnc(NC(=O)NCc2ccc(N3CCN(C)CC3)nc2)s1`, the Percent Effect worked out at 3.74% in assay [1] and 24.2% in assay [2].
For the molecule `COCCC(=O)N1C[C@H]2CN(Cc3cccc(C)n3)C(=O)[C@H]2C1`, the Percent Effect in assay [1] is 0.774%; in assay [2] it was -18.7%.
With `Cc1nc(C)n(C2CCCN(C(=O)CCCn3ccnc3)C2)n1` (stereo not given), the Percent Effect in assay [1] is -0.127%; in assay [2], -12.7%.
Turning to `N#Cc1ccc(NCCNc2ccc(C(F)(F)F)cn2)nc1`, the Percent Effect was -3.59% in assay [1] and 45.1% in assay [2].
Regarding `CN(C)c1cncc(C2CCN(CCO)CC2)n1`, the figures for the Percent Effect in assay [1] and in assay [2] were -2.69% and -4.99%, respectively.
For the molecule `Cc1ccc(S(=O)(=O)NC(=O)c2c(C)noc2C(C)C)cc1C`, the results for the Percent Effect in assay [1] and in assay [2] were 1.59% and 8.34%, respectively.
With `COc1c(C(=O)NCc2cccnc2)nnn1Cc1ccc(C)cc1`, the Percent Effect in assay [1] is -4.7%; in assay [2] it was -4.95%.
As for `N#Cc1cnn(-c2ccc(C(=O)Nc3ccccn3)cc2)c1N`, the figures for the Percent Effect in assay [1] and in assay [2] were -3% and -40.7%, respectively.
`O=C1N(CCCc2ccccc2)CCCC1(O)CNCc1ccccc1` (stereo not given): the values for the Percent Effect in assay [1] and in assay [2] were 4.53% and -10.3%, respectively.
For `CCn1cc(CN2CCCn3nc(CCC(=O)NCCO)cc3C2)cn1` the same measures were 0.624% and -51%.
Consider `CN(Cc1ccc2c(c1)OCCO2)C(=O)Cn1cccnc1=O`, for which the results for the Percent Effect in assay [1] and in assay [2] were -2.54% and -20.6%, respectively.
Regarding `Cc1csc(CNC(=O)NCCc2ccc3c(c2)OCCO3)n1`, the figures for the Percent Effect in assay [1] and in assay [2] were -5.39% and -15.4%, respectively.
Regarding `CO[C@H]1CCN(Cc2cccc(C)n2)[C@@H]2CN(Cc3cccnc3)C[C@H]12`, the Percent Effect is -0.57% in assay [1] and -14.4% in assay [2].
Regarding `CN(C)CCO[C@@H]1CC[C@H]2[C@H]1OCCN2C(=O)COc1ccccc1`, the Percent Effect in assay [1] was 1.51%; in assay [2] it was -12.1%.
For the molecule `Cc1nnc2n1CCN(C(=O)c1cc(Cl)c[nH]1)C2`, the Percent Effect in assay [1] is -0.345%; in assay [2] it was 2.46%.
Turning to `COc1ccccc1S(=O)(=O)N1CCC(Oc2cccnn2)CC1`, the figures for the Percent Effect in assay [1] and in assay [2] were -2.24% and -12.5%, respectively.
For the molecule `NS(=O)(=O)CCNC(=O)c1nnn(-c2ccc(F)cc2)c1C1CC1`, the Percent Effect was -3.36% in assay [1] and -8.62% in assay [2].
On to `O=C(CC1CCCC1)N1CCCC1c1nc(O)cc(-c2ccccn2)n1` (stereo not given), for which the Percent Effect in assay [1] is -2.84%; in assay [2] it was -10.1%.
With `O=C(CCc1ccccc1)NCC1CCN(Cc2ccsc2)CC1`, the Percent Effect is -3.19% in assay [1] and -9.05% in assay [2].
In the same order, the values of `COC(=O)c1cccc(C(=O)N2CCN(c3cccc(C)c3C)CC2)n1` are -1.18% and -18.6%.
For `Cn1ccc2c(C(=O)N3CCC(C(N)=O)CC3)cccc21` the same measures were 0.465% and -43.9%.
For `CCOCCn1c(=O)[nH]c2cc(C(=O)N(C)CCc3cn[nH]c3)ccc21`, the results for the Percent Effect in assay [1] and in assay [2] were 0.279% and -26.7%, respectively.
